Experimental data taken from PubChem BioAssay AID2283174 (EPA ToxCast).
The source made the active and inactive calls. Rule for the calls: active = hit-call score of the fitted dose curve at least 0.9, where 1 is the maximum; inactive = score below 0.9.

The compounds below were run against human Mitogen-Activated Protein Kinase 11 (MAPK 11), MAPK11 (gene 5600) (UniProt Q15759) (assay: NVS_ENZ_hMAPK11: NovaScreen (NVS) Enzymatic Assay for human Mitogen-Activated Protein Kinase 11 (MAPK 11)).
Experimental: NVS_ENZ_hMAPK11 is a biochemical, single-readout assay that uses extracted gene-proteins in a cell-free assay. Measurements were taken 0 hour after chemical dosing in a 384-well plate.NVS_ENZ_hMAPK11 is one of one assay component(s) measured or calculated from the NVS_ENZ_hMAPK11 assay. It is designed to make measurements of enzyme activity, a form of enzyme reporter, as detected with fluorescence intensity signals by Fluorescence and electrophoretic mobility shift technology.Data from the assay component NVS_ENZ_hMAPK11 was analyzed into 1 assay endpoint. This assay endpoint, NVS_ENZ_hMAPK11, was analyzed in the positive analysis fitting direction relative to DMSO as the negative control and baseline of activity. Using a type of enzyme reporter, loss-of-signal activity can be used to understand changes in the enzymatic activity as they relate to the gene MAPK11. Furthermore, this assay endpoint can be referred to as a primary readout, because this assay has produced multiple assay endpoints where this one serves a enzymatic activity function. To generalize the intended target to other relatable targets, this assay endpoint is annotated to the kinase intended target family, where the subfamily is serine/threonine kinase.
Binding assays used specific radioligands (tritiated, iodinated) with non-radioactive competitive displacement ligands in agonist or antagonist protocols (as indicated) and various reference compounds and inhibitors to titrate specific binding to receptors and transporters. Most enzyme assays (CYPs, kinases, phosphatases, proteases, HDACs) used recombinant protein and specific substrates (fluorescence mostly, some colorimetric and radioactive) and inhibitors, followed by a biochemical separation of substrate and product. All assays for the biochemical HTS were initially run in duplicate at a single concentration (10 uM for CYP450 assays and 25 uM for all others). Assay-chemical combinations meeting a pre-defined threshold (e.g., 30% inhibition and other criteria defined below) were then run in singleton concentration-response format with maximum concentration of 20 uM for CYPs and 50 uM for all others. Each assay was run with positive and negative controls, and concurrent controls on every plate. The follow-up (secondary) screen tested active chemical-pairs in concentration series, as well as a few additional assays not tested in the primary screen, some selected negative inactives, and several cases re-run in the concentration series for confirmatory purposes.

Sequence of human Mitogen-Activated Protein Kinase 11 (MAPK 11), MAPK11 (gene 5600) (Q15759 whole entry, looked up): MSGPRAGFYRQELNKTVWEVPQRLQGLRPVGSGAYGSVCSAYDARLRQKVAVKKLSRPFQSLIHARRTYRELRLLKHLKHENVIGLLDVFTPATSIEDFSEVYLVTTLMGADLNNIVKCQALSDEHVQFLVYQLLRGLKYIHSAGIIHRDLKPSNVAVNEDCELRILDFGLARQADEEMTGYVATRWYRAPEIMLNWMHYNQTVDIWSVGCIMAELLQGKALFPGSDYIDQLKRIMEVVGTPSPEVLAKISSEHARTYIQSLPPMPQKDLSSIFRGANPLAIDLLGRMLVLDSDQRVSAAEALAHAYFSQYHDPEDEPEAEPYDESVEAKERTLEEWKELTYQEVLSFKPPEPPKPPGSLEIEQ

SMILES	outcome	AC50
CC(C)(c1ccc(O)cc1)c1ccc(O)cc1	inactive	
S=C([S-])NCCNC(=S)[S-].[Mn+2]		24.4 µM (active)
C#CCOC(=O)[C@@H](C)Oc1ccc(Oc2ncc(Cl)cc2F)cc1	inactive	
CCCCC(CC)COC(=O)c1ccccc1C(=O)O (stereo unspecified)	inactive	
COCCO	inactive	
S=C(S)NCCNC(=S)S.[Mn+2].[S-]C([S-])=NCCN=C([S-])[S-].[Zn+2]		16.6 µM (active)
